Measured values: PubChem BioAssay (NCATS)
Results filed as inconclusive are left out. A call without a number means that no potency is given here. Calls of active or inactive are those of the source. Calls come from the whole dose curve; as a rule, active = well fitted inhibition curve with a large enough effect; inconclusive = small, poorly fitted or top-dose-only effect; inactive = flat fitted curve, though single readings scatter.

Assays:
Assay in all cases: qHTS profiling for inhibitors of Plasmodium falciparum proliferation (AID 504749); note: nearly all actives have a fitted effect of over 60% in size
Conditions in all cases: P. falciparum in erythrocytes, SYBR Green DNA, 72 h; series mostly up to 28.7 µM
7G8 = tested on: 7G8
Summary of the method: (§1)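 SYBR Green fluorescence (ex 485 nm, em 535 nm) reports parasite DNA after 72 h compound exposure of infected red cells at 0.3% parasitemia, 2.5% hematocrit; signal normalized to 0.29 uM artemisinin and vehicle wells.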

ATS95 = tested on: ATS95
Summary of the method: as §1

CP201 = tested on: CP201
Summary of the method: as §1

CP203 = tested on: CP203
Summary of the method: as §1

CP215 = tested on: CP215
Summary of the method: as §1

CP247 = tested on: CP247
Summary of the method: as §1

CP260 = tested on: CP260
Summary of the method: as §1

CP266 = tested on: CP266
Summary of the method: as §1

CP291 = tested on: CP291
Summary of the method: as §1

CP297 = tested on: CP297
Summary of the method: as §1

CP325 = tested on: CP325
Summary of the method: as §1

CP335 = tested on: CP335
Summary of the method: as §1

DIV14 = tested on: DIV14
Summary of the method: as §1

DIV17 = tested on: DIV17
Summary of the method: as §1

DIV30 = tested on: DIV30
Summary of the method: as §1

GB4 = tested on: GB4
Summary of the method: as §1

ICS = tested on: ICS
Summary of the method: as §1

P93_24 = tested on: P93_24
Summary of the method: as §1

PAD = tested on: PAD
Summary of the method: as §1

PC26 = tested on: PC26
Summary of the method: as §1
Potency is the fitted concentration of half-maximal effect.

Structure (SMILES)	Potency (7G8)	Potency (ATS95)	Potency (CP201)	Potency (CP203)	Potency (CP215)	Potency (CP247)	Potency (CP260)	Potency (CP266)	Potency (CP291)	Potency (CP297)	Potency (CP325)	Potency (CP335)	Potency (DIV14)	Potency (DIV17)	Potency (DIV30)	Potency (GB4)	Potency (ICS)	Potency (P93_24)	Potency (PAD)	Potency (PC26)
CO/N=C(/C(=O)N[C@@H]1C(=O)N2C(C(=O)O)=C(C[n+]3ccc(N)n3CCO)CS[C@H]12)c1csc(N)n1	inactive	inactive	inactive	inactive	inactive	inactive	inactive	inactive	inactive	inactive	inactive	inactive	inactive	inactive	inactive	inactive	inactive	inactive	inactive	inactive
Cc1cnc(C(=O)O)cn1	inactive	inactive	inactive	inactive	inactive	inactive	inactive	inactive	inactive	inactive	inactive	inactive	inactive	inactive	inactive	inactive	inactive	inactive	inactive	inactive
CC(O)C1CCC2C3CCC4CC(O)CCC4(C)C3CCC12C (configuration not stated)	inactive	inactive	inactive	inactive	inactive	inactive	inactive	inactive	inactive	inactive	inactive	inactive	inactive	inactive	inactive	inactive	inactive	inactive	inactive	inactive
CNC1C(O)C(OC2C(N)CC(N)C(OC3OC(CN)=CCC3N)C2O)OCC1(C)O (configuration not stated)	inactive	inactive	inactive	inactive	inactive	inactive	inactive	inactive	inactive	inactive	inactive	inactive	inactive	inactive	inactive	inactive	inactive	inactive	inactive	inactive
CCCCCCCCCCCCCCCC(=O)OCC(COP(=O)(O)OCC[N+](C)(C)C)OC(=O)CCCCCCCCCCCCCCC (configuration not stated)	inactive	inactive	inactive	inactive	inactive	inactive	inactive	inactive	inactive	inactive	inactive	inactive	inactive	inactive	inactive	inactive	inactive	inactive	inactive	inactive
CNC(=O)C(N)CSC(C)C1=C(C)c2cc3[n-]c(cc4nc(cc5[n-]c(cc1n2)c(C)c5CCC(=O)O)C(CCC(=O)O)=C4C)c(C)c3C(C)SCC(N)C(=O)NC.[Fe+2] (configuration not stated)	inactive	inactive	inactive	inactive	inactive	inactive	inactive	inactive	inactive	inactive	inactive	inactive	inactive	inactive	inactive	inactive	inactive	inactive	inactive	inactive
NC(CSSCC(N)C(=O)O)C(=O)O (configuration not stated)	inactive	inactive	inactive	inactive	inactive	inactive	inactive	inactive	inactive	inactive	inactive	inactive	inactive	inactive	inactive	inactive	inactive	inactive	inactive	inactive
CC(=O)OC1C([N+]2(C)CCCCC2)C[C@H]2C3CC[C@H]4C[C@H](OC(C)=O)C([N+]5(C)CCCCC5)CC4(C)C3CCC12C (some centres not stated)	inactive	inactive	–	–	–	inactive	inactive	–	–	6010 nM (active)	–	–	–	–	–	–	inactive	inactive	inactive	16900 nM (active)
CO[C@H]1C[C@@H]2CC[C@@H](C)[C@@](O)(O2)C(=O)C(=O)N2CCCC[C@H]2C(=O)O[C@H]([C@H](C)C[C@@H]2CC[C@@H](O)[C@H](OC)C2)CC(=O)[C@H](C)/C=C(\C)[C@@H](O)[C@@H](OC)C(=O)[C@H](C)C[C@H](C)/C=C/C=C/C=C/1C	1000 nM (active)	3980 nM (active)	6010 nM (active)	1690 nM (active)	1690 nM (active)	3550 nM (active)	4470 nM (active)	–	4260 nM (active)	4260 nM (active)	5360 nM (active)	1900 nM (active)	1690 nM (active)	1690 nM (active)	1900 nM (active)	1690 nM (active)	501 nM (active)	2000 nM (active)	1000 nM (active)	1510 nM (active)
CCCCC(=O)O[C@]1(C(=O)CO)CCC2C3CCC4=CC(=O)CCC4(C)C3C(O)CC21C (some centres not stated)	12600 nM (active)	inactive	inactive	inactive	inactive	inactive	–	inactive	inactive	inactive	inactive	inactive	inactive	inactive	inactive	inactive	–	inactive	inactive	inactive
C[C@]12CC[C@@H]3c4ccc(O)cc4C[C@@H](CCCCCCCCCS(=O)CCCC(F)(F)C(F)(F)F)C3[C@@H]1CC[C@@H]2O (some centres not stated)	1780 nM (active)	8910 nM (active)	–	–	–	–	8910 nM (active)	inactive	12000 nM (active)	4260 nM (active)	–	13500 nM (active)	3010 nM (active)	4780 nM (active)	3790 nM (active)	9530 nM (active)	2000 nM (active)	2240 nM (active)	3980 nM (active)	3380 nM (active)
CO/N=C(/C(=O)N[C@@H]1C(=O)N2C(C(=O)O)=C(CSC(=O)c3ccco3)CSC12)c1csc(N)n1 (some centres not stated)	inactive	inactive	inactive	inactive	inactive	inactive	inactive	inactive	inactive	inactive	inactive	inactive	inactive	inactive	inactive	–	inactive	inactive	inactive	inactive
CCC(=O)O[C@]1(C(=O)CCl)[C@@H](C)CC2C3C[C@H](F)C4=CC(=O)C=CC4(C)[C@@]3(F)C(O)CC21C (some centres not stated)	1580 nM (active)	6310 nM (active)	–	–	10700 nM (active)	12600 nM (active)	11200 nM (active)	–	13500 nM (active)	10700 nM (active)	16900 nM (active)	10700 nM (active)	4260 nM (active)	4260 nM (active)	12000 nM (active)	7570 nM (active)	2820 nM (active)	10000 nM (active)	3980 nM (active)	12000 nM (active)
CC1C(=O)C(=O)C=CN1C (configuration not stated)	inactive	inactive	inactive	inactive	inactive	inactive	–	inactive	inactive	inactive	inactive	inactive	inactive	inactive	inactive	inactive	inactive	inactive	inactive	inactive
OCC1OC(O)C(O)C(O)C1O (configuration not stated)	inactive	inactive	inactive	inactive	inactive	inactive	inactive	inactive	–	–	–	inactive	–	–	inactive	–	inactive	inactive	inactive	–
OCC(CO)NC1C[C@](O)(CO)[C@@H](O)[C@H](O)[C@H]1O (some centres not stated)	inactive	inactive	inactive	inactive	inactive	inactive	inactive	–	–	inactive	inactive	inactive	inactive	inactive	inactive	inactive	inactive	inactive	inactive	inactive
CCCCCOC(=O)Nc1nc(=O)n(C2O[C@H](C)[C@@H](O)[C@@H]2O)cc1F (some centres not stated)	inactive	inactive	inactive	inactive	inactive	–	inactive	inactive	inactive	inactive	inactive	inactive	inactive	inactive	inactive	inactive	inactive	inactive	inactive	inactive
CCC(C(=O)C(C)C(O)C(C)CCc1ccc(C)c(O)c1C(=O)O)C1OC(CC)(C2CC[C@@](O)(CC)C(C)O2)CC1C (some centres not stated)	501 nM (active)	891 nM (active)	1070 nM (active)	849 nM (active)	849 nM (active)	794 nM (active)	631 nM (active)	1350 nM (active)	478 nM (active)	601 nM (active)	953 nM (active)	426 nM (active)	953 nM (active)	849 nM (active)	601 nM (active)	757 nM (active)	631 nM (active)	794 nM (active)	1260 nM (active)	849 nM (active)
O=C(O)C(O)c1ccccc1 (configuration not stated)	inactive	inactive	inactive	inactive	inactive	inactive	inactive	inactive	inactive	inactive	inactive	inactive	inactive	inactive	inactive	inactive	inactive	inactive	inactive	inactive
Cc1onc(-c2c(F)cccc2Cl)c1C(=O)NC1C(=O)N2C1SC(C)(C)C2C(=O)O (configuration not stated)	inactive	inactive	inactive	inactive	inactive	inactive	inactive	inactive	inactive	inactive	inactive	inactive	inactive	inactive	inactive	inactive	inactive	inactive	inactive	inactive
NC(=O)OC[C@@H]1[C@H](NC(=O)/C(=N/OCC(=O)O)c2csc(N)n2)C(=O)N1S(=O)(=O)O	inactive	inactive	inactive	inactive	inactive	inactive	inactive	inactive	inactive	inactive	inactive	inactive	inactive	–	inactive	inactive	inactive	inactive	inactive	inactive
CC(C)C(=O)OCC(=O)[C@@]12OC(C3CCCCC3)O[C@@H]1CC1C3CCC4=CC(=O)C=C[C@]4(C)C3[C@@H](O)C[C@@]12C (some centres not stated)	447 nM (active)	708 nM (active)	–	–	–	1000 nM (active)	708 nM (active)	1350 nM (active)	–	–	–	601 nM (active)	1510 nM (active)	1350 nM (active)	–	1070 nM (active)	794 nM (active)	891 nM (active)	1000 nM (active)	–
C/C(=C(/CCO)SS/C(CCO)=C(\C)N(C=O)Cc1cnc(C)nc1N)N(C=O)Cc1cnc(C)nc1N	inactive	inactive	inactive	inactive	inactive	–	–	inactive	inactive	inactive	inactive	inactive	inactive	inactive	inactive	inactive	inactive	inactive	inactive	inactive
CC[C@@]1(O)CC2CN(CCc3c([nH]c4ccccc34)[C@](C(=O)OC)(c3cc4c(cc3OC)N(C)C3[C@@](O)(C(=O)OC)C(OC(C)=O)[C@]5(CC)C=CCN6CC[C@@]43C65)C2)C1 (some centres not stated)	2820 nM (active)	3550 nM (active)	–	3010 nM (active)	3380 nM (active)	1120 nM (active)	794 nM (active)	–	–	2390 nM (active)	–	1900 nM (active)	4260 nM (active)	4780 nM (active)	1690 nM (active)	2130 nM (active)	708 nM (active)	3160 nM (active)	2240 nM (active)	–
CC1(C)CC1C(=O)N/C(=C/CCCCSCC(N)C(=O)O)C(=O)O (configuration not stated)	inactive	inactive	inactive	inactive	inactive	inactive	–	inactive	inactive	inactive	inactive	inactive	inactive	inactive	inactive	inactive	inactive	inactive	inactive	inactive
CC[C@H](C)[C@H]1O[C@]2(CC[C@@H]1C)C[C@@H]1C[C@@H](C/C=C(\C)[C@H](O[C@@H]3C[C@H](OC)[C@H](O[C@@H]4C[C@H](OC)[C@@H](O)[C@H](C)O4)[C@H](C)O3)[C@@H](C)/C=C/C=C3\CO[C@@H]4[C@H](O)C(C)=C[C@@H](C(=O)O1)[C@]34O)O2	2000 nM (active)	1120 nM (active)	1510 nM (active)	1510 nM (active)	1350 nM (active)	1000 nM (active)	2240 nM (active)	–	1510 nM (active)	1510 nM (active)	1350 nM (active)	1350 nM (active)	1690 nM (active)	2130 nM (active)	–	1510 nM (active)	1260 nM (active)	1260 nM (active)	1410 nM (active)	1200 nM (active)
